Results reported in PubChem BioAssay (NCI).
This is part of a sample that, as a whole, favours compounds with a hit. Of some 79,000 tested, about 15% had one in any assay. Activity calls are given as the source filed them. Cut-off read from the data, not from the text of the source: active = growth inhibition above about 70%; inactive = the rest.

Columns and labels:
[1] = NCI Yeast Anticancer Drug Screen. Data for the rad52 strain (AID 147);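 note: 0% = growth of vehicle-treated control cultures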; conditions: S. cerevisiae rad52 mutant growth inhibition, stronger effect = higher value
In short: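 Yeast strain carrying a DNA damage repair alteration was exposed to test compounds. Growth inhibition was measured relative to vehicle-treated controls.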

[2] = NCI Yeast Anticancer Drug Screen. Data for the wt1 strain (AID 149);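 note: 0% = growth of vehicle-treated wt1 cultures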; conditions: S. cerevisiae wt1 strain (SPY 50644) growth inhibition, stronger effect = higher value
In short: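 Readout: yeast growth inhibition, normalised to vehicle controls, in the wt1 strain exposed to test compounds.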

[3] = NCI Yeast Anticancer Drug Screen. Data for the mgt1 strain (AID 153); conditions: S. cerevisiae mgt1 mutant growth inhibition, stronger effect = higher value
In short: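 Yeast mgt1 strain (DNA repair/cell-cycle alteration panel) exposed to compounds; growth inhibition measured relative to vehicle-treated controls.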

[4] = NCI Yeast Anticancer Drug Screen. Data for the rad50 strain (AID 155);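 note: 0% = growth of vehicle-only cultures of the same strain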; conditions: S. cerevisiae rad50 strain growth inhibition, stronger effect = higher value
In short: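 Compounds were tested on a yeast strain with an engineered DNA damage repair alteration; the reported value is growth inhibition normalised to vehicle treatment.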

[5] = NCI Yeast Anticancer Drug Screen. Data for the mec2-1 strain (AID 157); conditions: S. cerevisiae mec2-1 strain, stronger effect = higher value
In short: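 mec2-1 yeast strain, carrying an alteration in DNA damage repair or cell cycle control, was exposed to compounds; growth inhibition was measured relative to vehicle-treated controls.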

[6] = NCI Yeast Anticancer Drug Screen. Data for the rad14 strain (AID 159);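 note: 0% = growth of vehicle-treated control cultures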; conditions: S. cerevisiae rad14 strain growth inhibition, stronger effect = higher value
In short: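 Compound-treated yeast with a defined DNA-repair lesion; growth inhibition normalised to vehicle-treated cultures.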

[7] = NCI Yeast Anticancer Drug Screen. Data for the sgs1 mgt1 strain (AID 161);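 note: 0% = growth of cultures given vehicle only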; conditions: S. cerevisiae sgs1 mgt1 strain, stronger effect = higher value
In short: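 Compounds are added to genetically altered yeast, and growth is compared with cultures given vehicle alone to give percent inhibition.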

[8] = NCI Yeast Anticancer Drug Screen. Data for the CLN2oe strain (AID 163);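 note: 0% = growth of vehicle-only control cultures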; conditions: S. cerevisiae CLN2oe strain, stronger effect = higher value
In short: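 Yeast cells carrying a defined cell-cycle control alteration were exposed to test compounds. Growth inhibition was scored against vehicle-treated control cultures.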

[9] = NCI Yeast Anticancer Drug Screen. Data for the cln2 rad14 strain (AID 165);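 note: 0% = growth equal to vehicle treated cultures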; conditions: S. cerevisiae cln2 rad14 strain, stronger effect = higher value
In short: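 Yeast carrying cln2 and rad14 alterations (cell cycle control and DNA damage repair) were exposed to compounds. Growth inhibition was measured against vehicle-treated controls.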

[10] = NCI Yeast Anticancer Drug Screen. Data for the bub3 strain (AID 167); conditions: S. cerevisiae bub3 mutant strain, stronger effect = higher value
In short: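 Growth of a checkpoint-deficient yeast mutant is measured after compound exposure. Values represent inhibition relative to vehicle.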

[11] = NCI Yeast Anticancer Drug Screen. Data for the wt2 strain (AID 169);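 note: 0% = growth of vehicle-treated yeast cultures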; conditions: S. cerevisiae wt2 strain growth inhibition, stronger effect = higher value
In short: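 Yeast cells were exposed to test compounds, and growth inhibition was measured relative to vehicle-treated controls.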

[12] = NCI Yeast Anticancer Drug Screen. Data for the mlh1 strain (AID 171);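 note: 0% = growth of vehicle-treated control cultures of the same strain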; conditions: S. cerevisiae mlh1 strain growth inhibition, stronger effect = higher value
In short: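 Yeast carrying a defined genetic alteration in DNA damage repair or cell cycle control were exposed to test compounds. Growth inhibition was measured relative to vehicle-treated controls.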

[13] = NCI Yeast Anticancer Drug Screen. Data for the sgs1 strain (AID 173);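 note: 0% = growth of vehicle-only control cultures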; conditions: S. cerevisiae sgs1 mutant, stronger effect = higher value
In short: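 Yeast mutant strains carrying defined defects in DNA damage repair or cell cycle control were exposed to test compounds. Growth inhibition was scored against vehicle-treated controls.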

[14] = NCI Yeast Anticancer Drug Screen. Data for the mlh1 rad18 strain (AID 175); conditions: S. cerevisiae mlh1 rad18 strain growth inhibition, stronger effect = higher value
In short: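 Growth inhibition of the yeast strain was measured after compound exposure and expressed relative to vehicle-treated controls. The strain carries defined defects in DNA damage repair.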

[15] = NCI Yeast Anticancer Drug Screen. Data for the rad18 strain (AID 177); conditions: S. cerevisiae rad18 mutant growth inhibition, stronger effect = higher value
In short: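 Yeast carrying a defined DNA damage repair alteration were exposed to compounds. Growth inhibition was expressed relative to vehicle-treated controls.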

[16] = at 5.0 µM (retest, dose inferred, filed as 0.5)
[17] = at 50.0 µM (retest, dose inferred, filed as 5.0)

Measured: growth inhibition

CCCC(O)C1CC(C(C)C)CCC1C (stereo unspecified)
active: [2]; at 100.0 µM 75% | [3]; at 100.0 µM 96% | [5]; at 50.0 µM 75.5% | [5]; at 100.0 µM 96% | [6]; at 100.0 µM 99% | [9]; at 50.0 µM 92% | [10]; at 50.0 µM 92.3% | [10]; at 100.0 µM 98% | [11]; at 100.0 µM 74% | [12]; at 100.0 µM 95% | [13]; at 100.0 µM 94% | [15]; at 100.0 µM 92%
inactive: [1]; at 1.2 µM 0% | [1]; at 3.7 µM 1% | [1]; at 11.0 µM 2% | [1]; at 33.0 µM 7% | [1]; at 100.0 µM 43% | [2]; at 1.2 µM -1% | [2]; at 3.7 µM 0% | [2]; at 11.0 µM -1% | [2]; at 33.0 µM 3% | [3]; at 1.2 µM -2% | [3]; at 3.7 µM 0% | [3]; at 11.0 µM -1% | [3]; at 33.0 µM 5% | [4]; at 1.2 µM 0% | [4]; at 3.7 µM -46% | [4]; [16] 0% | [4]; at 11.0 µM 25% | [4]; at 33.0 µM 6% | [4]; [17] 5% | [4]; at 50.0 µM 31.4% | [4]; at 100.0 µM 64% | [5]; at 1.2 µM 0% | [5]; at 3.7 µM 3% | [5]; [16] 0% | [5]; at 11.0 µM 5% | [5]; at 33.0 µM 9% | [5]; [17] 52% | [6]; at 1.2 µM -1% | [6]; at 3.7 µM 0% | [6]; at 11.0 µM 4% | [6]; at 33.0 µM 17% | [7]; [16] -11% | [7]; [17] 33% | [7]; at 50.0 µM 24.8% | [8]; at 1.2 µM -3% | [8]; at 3.7 µM -3% | [8]; at 11.0 µM 5% | [8]; at 33.0 µM 4% | [8]; at 100.0 µM 12% | [9]; [16] 4% | [9]; [17] 44% | [10]; at 1.2 µM -3% | [10]; at 3.7 µM -2% | [10]; [16] -2% | [10]; at 11.0 µM -3% | [10]; at 33.0 µM 1% | [10]; [17] 10% | [11]; at 1.2 µM -1% | [11]; at 3.7 µM 6% | [11]; at 11.0 µM 0% | [11]; at 33.0 µM 4% | [12]; at 1.2 µM -2% | [12]; at 3.7 µM 0% | [12]; at 11.0 µM 3% | [12]; at 33.0 µM 9% | [13]; at 1.2 µM -2% | [13]; at 3.7 µM -1% | [13]; at 11.0 µM 4% | [13]; at 33.0 µM 15% | [14]; [16] -1% | [14]; [17] 11% | [14]; at 50.0 µM 55.9% | [15]; at 1.2 µM 0% | [15]; at 3.7 µM 1% | [15]; at 11.0 µM 2% | [15]; at 33.0 µM 9%

COc1cc(CSc2ccc(O)cc2)cc(O)c1O
inactive: [1]; at 1.2 µM 2% | [1]; at 3.7 µM 3% | [1]; at 11.0 µM 5% | [1]; at 33.0 µM 7% | [1]; at 100.0 µM 8% | [2]; at 1.2 µM 0% | [2]; at 3.7 µM 0% | [2]; at 11.0 µM 1% | [2]; at 33.0 µM -2% | [2]; at 100.0 µM -1% | [3]; at 1.2 µM 1% | [3]; at 3.7 µM -3% | [3]; at 11.0 µM 1% | [3]; at 33.0 µM 0% | [3]; at 100.0 µM 2% | [4]; at 1.2 µM 3% | [4]; at 3.7 µM 6% | [4]; [16] 5% | [4]; at 11.0 µM -2% | [4]; at 33.0 µM 6% | [4]; [17] 42% | [4]; at 50.0 µM 60.8% | [4]; at 100.0 µM 6% | [5]; at 1.2 µM 4% | [5]; at 3.7 µM -1% | [5]; [16] -14% | [5]; at 11.0 µM -1% | [5]; at 33.0 µM -4% | [5]; [17] -6% | [5]; at 50.0 µM 54.1% | [5]; at 100.0 µM 0% | [6]; at 1.2 µM 1% | [6]; at 3.7 µM 2% | [6]; at 11.0 µM 5% | [6]; at 33.0 µM 0% | [6]; at 100.0 µM 1% | [7]; [16] -3% | [7]; [17] 30% | [8]; at 1.2 µM 6% | [8]; at 3.7 µM 8% | [8]; at 11.0 µM 10% | [8]; at 33.0 µM 12% | [8]; at 100.0 µM 17% | [9]; [16] 18% | [9]; [17] 14% | [9]; at 50.0 µM 36% | [10]; at 1.2 µM 6% | [10]; at 3.7 µM 10% | [10]; [16] -7% | [10]; at 11.0 µM 11% | [10]; at 33.0 µM 9% | [10]; [17] 14% | [10]; at 50.0 µM 61.2% | [10]; at 100.0 µM 6% | [11]; at 1.2 µM 1% | [11]; at 3.7 µM 1% | [11]; at 11.0 µM 0% | [11]; at 33.0 µM -1% | [11]; at 100.0 µM 1% | [12]; at 1.2 µM 4% | [12]; at 3.7 µM 0% | [12]; at 11.0 µM 3% | [12]; at 33.0 µM 2% | [12]; at 100.0 µM 3% | [13]; at 1.2 µM -1% | [13]; at 3.7 µM -2% | [13]; at 11.0 µM -1% | [13]; at 33.0 µM -1% | [13]; at 100.0 µM 2% | [14]; [16] 13% | [14]; [17] -1% | [15]; at 1.2 µM -2% | [15]; at 3.7 µM 1% | [15]; at 11.0 µM 2% | [15]; at 33.0 µM -10% | [15]; at 100.0 µM 10%
active: [7]; at 50.0 µM 74.7% | [14]; at 50.0 µM 73.5%
